Results from PubChem BioAssay (Tox21).
Values without a mark were called inactive. Records with an inconclusive call do not appear. Entries that show only a call come without a potency. Calls of active or inactive are those of the source. Unless noted, calls come from the whole dose curve; as a rule, active = well fitted curve in the direction sought with a large enough effect in the repeat runs; inconclusive = weak or mixed curves; inactive = no such curve, though single readings can be large; an effect the other way counts as inactive or inconclusive.

Experiments:
[1] = Human pregnane X receptor (PXR) small molecule agonists, qHTS cell viability counter screen (AID 1346977); details: PXR-Luc HepG2 viability, CellTiter-Fluor, 24 h; series mostly up to 92.4 µM; note: nearly all actives have a fitted effect of over 50% in size
Method in brief: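 Measures live-cell protease fluorescence (CellTiter-Fluor) in PXR-Luc HepG2 cells treated 24hr with compounds at 37C. Cells had 5hr to attach before pin transfer of DMSO solutions.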

[2] = Caspase-3/7 induction in HepG2 cells by small molecules, qHTS assay (AID 1346978); details: HepG2 caspase-3/7 activation, Caspase-Glo luminescence, 17 h; series mostly up to 92.4 µM; note: nearly all actives have a fitted effect of over 15% in size
Method in brief: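 Caspase-3/7 induction was measured by Caspase-Glo 3/7 luminescence (30 min, room temperature) after a 17 hr compound exposure of wild-type HepG2 cells seeded at 2,000 per well and pre-incubated 5 hr.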

[3] = Caspase-3/7 induction in CHO-K1 cells by small molecules, qHTS cell viability counter screen (AID 1346979); details: CellTiter-Fluor fluorescence, 17 h; series mostly up to 92.4 µM; note: nearly all actives have a fitted effect of over 35% in size
Method in brief: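 In the same wells as the caspase read, viability of compound-treated wild-type CHO-K1 cells was assessed using CellTiter-Fluor, added after 16hr at 37C and measured by fluorescence following 1hr further incubation.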

[4] = Caspase-3/7 induction in CHO-K1 cells by small molecules, qHTS assay (AID 1346980); details: CHO-K1 caspase-3/7 induction, Caspase-Glo luminescence, 17 h; series mostly up to 92.4 µM; note: nearly all actives have a fitted effect of over 15% in size
Method in brief: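 Luminescent Caspase-Glo 3/7 read (30min, room temperature) quantified apoptosis induction. Cells were wild-type CHO-K1, treated with compound for 17hr at 37 C and 5% CO2.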

[5] = Caspase-3/7 induction in HepG2 cells by small molecules, qHTS cell viability counter screen (AID 1346981); details: CellTiter-Fluor fluorescence, 17 h; series mostly up to 92.4 µM; note: nearly all actives have a fitted effect of over 30% in size
Method in brief: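 HepG2, WT, 2,000 cells/well; 5 hr pre-incubation 37 C/5% CO2; compound pin-transferred from DMSO; 16 hr exposure; CellTiter-Fluor, 1 hr; fluorescence read.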

[6] = biological target: Voltage-gated inwardly rectifying potassium channel KCNH2 (Homo sapiens) (UniProt Q12809); assay: Human Ether-a-go-go-Related Gene (hERG) channel small molecule antagonists: fluorescence cell-based qHTS assay (AID 1671200); details: hERG-U2OS cells, FluxOR thallium flux fluorescence; series mostly up to 76.8 µM;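 note: hERG-expressing U2OS cells given a thallium stimulus after FluxOR II dye loading; nearly all actives have a fitted effect of over 50% in size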
Sequence of Voltage-gated inwardly rectifying potassium channel KCNH2 (Homo sapiens) (Q12809 whole entry, looked up): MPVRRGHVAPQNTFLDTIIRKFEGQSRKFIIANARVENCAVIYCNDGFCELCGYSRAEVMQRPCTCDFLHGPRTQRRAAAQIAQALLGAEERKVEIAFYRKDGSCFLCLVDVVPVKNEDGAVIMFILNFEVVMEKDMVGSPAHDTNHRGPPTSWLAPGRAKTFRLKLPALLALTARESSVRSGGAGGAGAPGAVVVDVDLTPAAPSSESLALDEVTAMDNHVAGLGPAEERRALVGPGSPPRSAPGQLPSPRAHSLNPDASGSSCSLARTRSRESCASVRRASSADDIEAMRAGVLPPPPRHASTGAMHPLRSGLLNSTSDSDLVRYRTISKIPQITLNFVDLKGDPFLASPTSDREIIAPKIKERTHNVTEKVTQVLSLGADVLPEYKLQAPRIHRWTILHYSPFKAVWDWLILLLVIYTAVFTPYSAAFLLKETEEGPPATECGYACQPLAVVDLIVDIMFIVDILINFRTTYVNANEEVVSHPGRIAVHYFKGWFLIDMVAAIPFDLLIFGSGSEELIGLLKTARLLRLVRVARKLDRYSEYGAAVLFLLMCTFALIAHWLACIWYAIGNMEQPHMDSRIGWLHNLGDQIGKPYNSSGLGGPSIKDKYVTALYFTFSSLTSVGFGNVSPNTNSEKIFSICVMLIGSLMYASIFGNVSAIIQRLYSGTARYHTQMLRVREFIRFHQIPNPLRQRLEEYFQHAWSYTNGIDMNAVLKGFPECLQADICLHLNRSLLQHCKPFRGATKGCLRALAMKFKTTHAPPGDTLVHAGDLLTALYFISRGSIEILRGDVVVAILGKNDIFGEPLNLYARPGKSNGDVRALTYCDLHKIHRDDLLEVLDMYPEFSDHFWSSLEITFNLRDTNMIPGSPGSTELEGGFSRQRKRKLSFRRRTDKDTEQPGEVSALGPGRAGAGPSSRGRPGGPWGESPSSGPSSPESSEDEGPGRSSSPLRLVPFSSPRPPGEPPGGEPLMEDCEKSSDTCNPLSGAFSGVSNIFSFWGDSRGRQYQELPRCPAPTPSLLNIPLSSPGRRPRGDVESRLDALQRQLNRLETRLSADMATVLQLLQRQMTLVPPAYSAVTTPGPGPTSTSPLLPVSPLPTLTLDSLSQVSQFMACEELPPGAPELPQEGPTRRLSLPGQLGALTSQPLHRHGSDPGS
Method in brief: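 Quantitative HTS in hERG-U2OS cells: thallium entry through the channel reports activity, read as continuous 480/540 nm fluorescence over 2 min after stimulus addition.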

[7] = biological target: Nuclear receptor subfamily 1 group I member 2 (Rattus norvegicus) (UniProt Q9R1A7); assay: Rat pregnane X receptor (rPXR) activation by small molecules, qHTS assay (AID 1346983); details: rPXR luciferase reporter cells, One-Glo luminescence, 24 h; max activation: active compounds read high; note: nearly all actives have a fitted effect of over 20% in size
Method in brief: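 Luminescent readout (One-Glo luciferase, 30 min room temperature) followed 24 hr compound treatment at 37 C of rPXR cells plated 2,000 per well and preincubated 5hr; qHTS format with compounds delivered in DMSO.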

[8] = biological target: Nuclear receptor subfamily 1 group I member 2 (Homo sapiens) (UniProt O75469); assay: CYP3A4 induction through human pregnane X receptor (PXR) by small molecules, qHTS assay (AID 1346984); details: DPX-2 HepG2 PXR, CYP3A4-luciferin luminescence, 24 h; series mostly up to 46.1 µM; note: nearly all actives have a fitted effect of over 40% in size
Sequence of Nuclear receptor subfamily 1 group I member 2 (Homo sapiens) (O75469 whole entry, looked up): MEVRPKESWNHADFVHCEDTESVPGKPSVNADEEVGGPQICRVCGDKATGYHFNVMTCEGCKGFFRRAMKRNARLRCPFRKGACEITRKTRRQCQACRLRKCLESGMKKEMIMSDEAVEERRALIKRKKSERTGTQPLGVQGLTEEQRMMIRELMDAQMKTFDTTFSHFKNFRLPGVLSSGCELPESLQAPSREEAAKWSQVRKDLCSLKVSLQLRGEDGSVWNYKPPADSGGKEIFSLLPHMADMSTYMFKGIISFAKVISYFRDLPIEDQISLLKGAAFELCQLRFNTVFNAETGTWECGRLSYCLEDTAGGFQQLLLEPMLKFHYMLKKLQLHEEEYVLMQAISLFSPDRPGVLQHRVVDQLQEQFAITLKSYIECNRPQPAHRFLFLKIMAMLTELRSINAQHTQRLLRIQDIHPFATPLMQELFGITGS
Method in brief: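 Luminescence readout: luciferase signal after One-Glo (30 min, room temperature), following 3 h at 37C with 3uM final Luciferin-IPA P450 substrate. Cells were DPX-2 (HepG2, PXR/CYP3A4-luc co-transfected) dosed for 24 h.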

[9] = biological target: Nuclear receptor subfamily 1 group I member 2 (Homo sapiens) (UniProt O75469); assay: Human pregnane X receptor (PXR) activation by small molecules, qHTS assay (AID 1346985); details: DPX-2 HepG2 CYP3A4-luciferase, 24 h; series mostly up to 38.3 µM; note: nearly all actives have a fitted effect of over 40% in size
Method in brief: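 DPX-2 cells (HepG2 co-transfected with a PXR response element and a CYP3A4-promoter luciferase construct) were seeded at 2,000 per well, rested 5 hr at 37C, then exposed to DMSO-dissolved compounds for 24 hr. Activation was read as luciferase luminescence.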

[10] = biological target: Acetylcholinesterase (Homo sapiens) (UniProt P22303); assay: Acetylcholinesterase (AChE) small molecule antagonists: enzyme-based qHTS assay (AID 1347397; calls by dose curve; note: nearly all actives have a fitted effect of over 55% in size; note: potency is the fitted concentration of half-maximal effect); details: Potency: AChE enzyme activity inhibition; series mostly up to 115 µM
Sequence of Acetylcholinesterase (Homo sapiens) (P22303 whole entry, looked up): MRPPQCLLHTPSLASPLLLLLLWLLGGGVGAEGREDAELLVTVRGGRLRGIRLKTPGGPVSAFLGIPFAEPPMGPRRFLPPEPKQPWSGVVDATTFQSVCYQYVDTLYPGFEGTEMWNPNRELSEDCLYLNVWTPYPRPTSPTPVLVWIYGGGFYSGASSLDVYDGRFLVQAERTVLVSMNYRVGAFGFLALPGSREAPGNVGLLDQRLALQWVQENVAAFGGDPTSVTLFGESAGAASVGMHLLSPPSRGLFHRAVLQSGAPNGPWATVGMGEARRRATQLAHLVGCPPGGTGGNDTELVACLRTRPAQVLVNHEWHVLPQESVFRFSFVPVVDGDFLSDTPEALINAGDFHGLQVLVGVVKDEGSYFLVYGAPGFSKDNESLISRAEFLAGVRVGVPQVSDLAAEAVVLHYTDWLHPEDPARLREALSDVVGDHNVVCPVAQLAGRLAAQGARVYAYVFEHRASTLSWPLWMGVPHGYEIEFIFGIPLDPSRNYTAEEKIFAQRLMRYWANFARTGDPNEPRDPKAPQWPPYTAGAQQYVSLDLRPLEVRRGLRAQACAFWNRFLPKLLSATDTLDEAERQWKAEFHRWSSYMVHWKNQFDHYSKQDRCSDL
Method in brief: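 rhAChE 50 mU/mL (dispensed) + cpd or DMSO, 30 min RT; add DTNB/acetylthiocholine cocktail, 10 min RT; colorimetric thiocholine readout. qHTS, 1536-well format.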

[11] = biological target: Acetylcholinesterase (Homo sapiens) (UniProt P22303); assay: Acetylcholinesterase (AChE) small molecule antagonists: fluorescence cell-based qHTS assay (AID 1347398; calls by dose curve; note: nearly all actives have a fitted effect of over 50% in size; note: potency is the fitted concentration of half-maximal effect); details: SH-SY5Y cells; Potency: AChE activity; series mostly up to 115 µM
Method in brief: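 Read-out is Thiolite Green fluorescence at Ex/Em = 490/520 nm, formed by reaction with thiocholine released when cellular AChE in SH-SY5Y cells hydrolyzes acetylthiocholine. Compounds were preincubated 30 min at 37 C before substrate.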

[12] = biological target: Acetylcholinesterase (Homo sapiens) (UniProt P22303); assay: Acetylcholinesterase (AChE) small molecule antagonists: enzyme-based qHTS assay with human liver microsomes (AID 1347399; calls by dose curve; note: nearly all actives have a fitted effect of over 60% in size; note: potency is the fitted concentration of half-maximal effect); details: Potency: qHTS inhibition; series mostly up to 115 µM
Method in brief: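 Recombinant human AChE (50 mU/mL in the enzyme mix) and human liver microsomes (0.25 mg/mL final) were preincubated with compound and NADPH (0.25 mg/mL final) for 30 min at 37 C. Acetylthiocholine/DTNB was then added; thiocholine was read colorimetrically after 10 min at room temperature.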

[13] = biological target: Cytochrome P450 2D6 (Homo sapiens) (UniProt P10635); assay: Cytochrome P450 Family 2 Subfamily D Member 6 (CYP2D6) small molecule antagonists: luciferase reporter qHTS assay (AID 1671196); details: P450-Glo CYP2D6 enzyme assay, luciferin luminescence, 1 h; series mostly up to 115 µM; note: nearly all actives have a fitted effect of over 50% in size; note: potency is the fitted concentration of half-maximal effect
Sequence of Cytochrome P450 2D6 (Homo sapiens) (P10635 whole entry, looked up): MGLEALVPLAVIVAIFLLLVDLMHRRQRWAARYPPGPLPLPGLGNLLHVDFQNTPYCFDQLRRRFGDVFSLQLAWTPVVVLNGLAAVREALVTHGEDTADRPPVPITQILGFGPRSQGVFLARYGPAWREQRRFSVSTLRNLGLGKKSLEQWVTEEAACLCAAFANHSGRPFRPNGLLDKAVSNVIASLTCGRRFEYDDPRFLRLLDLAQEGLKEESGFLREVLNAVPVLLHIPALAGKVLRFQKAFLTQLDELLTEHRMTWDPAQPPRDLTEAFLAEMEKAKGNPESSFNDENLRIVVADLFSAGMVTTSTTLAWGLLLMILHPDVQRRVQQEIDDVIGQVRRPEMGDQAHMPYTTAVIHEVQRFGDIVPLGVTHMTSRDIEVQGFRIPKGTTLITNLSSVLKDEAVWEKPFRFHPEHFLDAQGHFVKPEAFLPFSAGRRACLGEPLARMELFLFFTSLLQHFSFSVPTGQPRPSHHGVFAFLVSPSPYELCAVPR
Method in brief: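 Read-out is luminescence from luciferin formed by CYP2D6 turnover of a proluciferin substrate, recorded as relative luminescence units. Reactions ran 1 h at room temperature after NADPH regeneration solution was added.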

[14] = biological target: Cytochrome P450 2C19 (Homo sapiens) (UniProt P33261); assay: Cytochrome P450 Family 2 Subfamily C Member 19 (CYP2C19) small molecule antagonists: luciferase reporter qHTS assay (AID 1671197); details: P450-Glo CYP2C19 enzyme, luciferin luminescence, 1 h; series mostly up to 115 µM; note: nearly all actives have a fitted effect of over 65% in size; note: potency is the fitted concentration of half-maximal effect
Sequence of Cytochrome P450 2C19 (Homo sapiens) (P33261 whole entry, looked up): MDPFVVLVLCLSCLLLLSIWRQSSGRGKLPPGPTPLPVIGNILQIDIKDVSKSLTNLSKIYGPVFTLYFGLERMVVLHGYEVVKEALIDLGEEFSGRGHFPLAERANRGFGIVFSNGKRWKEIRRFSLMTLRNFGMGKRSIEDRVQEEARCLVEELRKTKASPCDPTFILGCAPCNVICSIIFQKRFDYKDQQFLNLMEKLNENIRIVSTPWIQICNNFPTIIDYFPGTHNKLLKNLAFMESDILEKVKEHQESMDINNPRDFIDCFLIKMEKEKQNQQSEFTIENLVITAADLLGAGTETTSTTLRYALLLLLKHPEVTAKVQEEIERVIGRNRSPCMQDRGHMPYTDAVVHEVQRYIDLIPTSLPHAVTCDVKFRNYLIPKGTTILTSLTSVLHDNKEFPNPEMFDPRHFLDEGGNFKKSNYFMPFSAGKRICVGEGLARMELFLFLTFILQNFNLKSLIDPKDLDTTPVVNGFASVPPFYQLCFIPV
Method in brief: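 First, compounds are pinned into enzyme-substrate mix and held 10 min at room temperature. Second, NADPH regeneration solution is added and plates incubate 1 h at 37C. Third, detection reagent is added and luminescence read after 20 min.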

[15] = biological target: Cytochrome P450 2C9 (Homo sapiens) (UniProt P11712); assay: Cytochrome P450 Family 2 Subfamily C Member 9 (CYP2C9) small molecule antagonists: luciferase reporter qHTS assay (AID 1671198); details: P450-Glo CYP2C9 enzyme assay, luciferin luminescence; series mostly up to 115 µM; note: nearly all actives have a fitted effect of over 50% in size; note: potency is the fitted concentration of half-maximal effect
Sequence of Cytochrome P450 2C9 (Homo sapiens) (P11712 whole entry, looked up): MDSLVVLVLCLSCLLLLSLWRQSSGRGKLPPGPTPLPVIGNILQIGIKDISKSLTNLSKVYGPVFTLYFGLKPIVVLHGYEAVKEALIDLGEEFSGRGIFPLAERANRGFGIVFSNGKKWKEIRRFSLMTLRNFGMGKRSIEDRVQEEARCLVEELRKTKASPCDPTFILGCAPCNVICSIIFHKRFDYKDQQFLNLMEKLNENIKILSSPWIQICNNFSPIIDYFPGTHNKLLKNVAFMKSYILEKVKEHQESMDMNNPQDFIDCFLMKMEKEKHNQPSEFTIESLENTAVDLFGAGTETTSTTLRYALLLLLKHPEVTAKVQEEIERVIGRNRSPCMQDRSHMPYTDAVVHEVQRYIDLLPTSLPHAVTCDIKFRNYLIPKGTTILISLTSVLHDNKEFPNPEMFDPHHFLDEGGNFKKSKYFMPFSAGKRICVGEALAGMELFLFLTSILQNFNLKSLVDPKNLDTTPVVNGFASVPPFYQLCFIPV
Method in brief: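 Enzyme-substrate mix preincubated with compound 10 min at room temperature; reaction started with NADPH regeneration solution, 1 h 37C. Luminescent luciferin product read after 20 min detection reagent.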

[16] = biological target: Cytochrome P450 1A2 (Homo sapiens) (UniProt P05177); assay: Cytochrome P450 Family 1 Subfamily A Member 2 (CYP1A2) small molecule antagonists: luciferase reporter qHTS assay (AID 1671199); details: P450-Glo CYP1A2 enzyme, luciferin luminescence, 1 h; series mostly up to 115 µM; note: nearly all actives have a fitted effect of over 50% in size; note: potency is the fitted concentration of half-maximal effect
Sequence of Cytochrome P450 1A2 (Homo sapiens) (P05177 whole entry, looked up): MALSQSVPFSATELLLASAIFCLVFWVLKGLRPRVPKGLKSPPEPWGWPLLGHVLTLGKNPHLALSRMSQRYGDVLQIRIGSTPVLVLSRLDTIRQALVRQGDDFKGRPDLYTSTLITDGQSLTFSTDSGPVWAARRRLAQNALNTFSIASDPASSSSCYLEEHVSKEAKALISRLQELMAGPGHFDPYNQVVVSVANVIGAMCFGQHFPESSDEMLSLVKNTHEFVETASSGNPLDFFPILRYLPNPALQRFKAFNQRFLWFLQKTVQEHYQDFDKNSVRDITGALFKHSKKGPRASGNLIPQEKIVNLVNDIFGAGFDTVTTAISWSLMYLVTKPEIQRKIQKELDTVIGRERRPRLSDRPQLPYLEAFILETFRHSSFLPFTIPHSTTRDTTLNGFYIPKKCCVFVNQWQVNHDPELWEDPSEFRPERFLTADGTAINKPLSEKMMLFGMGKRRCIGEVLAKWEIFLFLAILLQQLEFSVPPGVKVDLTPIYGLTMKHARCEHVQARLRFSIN
Method in brief: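 P450-Glo CYP1A2, 1536-well qHTS: enzyme/proluciferin substrate + cpd (DMSO), 10 min RT; NADPH regen, 1 h RT; detection reagent, 20 min; luminescence, RLU.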

[17] = biological target: Cytochrome P450 3A4 (Homo sapiens) (UniProt P08684); assay: Cytochrome P450 Family 3 Subfamily A Member 4 (CYP3A4) small molecule antagonists: luciferase reporter qHTS assay (AID 1671201); details: P450-Glo CYP3A4 enzyme, luciferin luminescence, 1 h; series mostly up to 115 µM; note: nearly all actives have a fitted effect of over 50% in size; note: potency is the fitted concentration of half-maximal effect
Sequence of Cytochrome P450 3A4 (Homo sapiens) (P08684 whole entry, looked up): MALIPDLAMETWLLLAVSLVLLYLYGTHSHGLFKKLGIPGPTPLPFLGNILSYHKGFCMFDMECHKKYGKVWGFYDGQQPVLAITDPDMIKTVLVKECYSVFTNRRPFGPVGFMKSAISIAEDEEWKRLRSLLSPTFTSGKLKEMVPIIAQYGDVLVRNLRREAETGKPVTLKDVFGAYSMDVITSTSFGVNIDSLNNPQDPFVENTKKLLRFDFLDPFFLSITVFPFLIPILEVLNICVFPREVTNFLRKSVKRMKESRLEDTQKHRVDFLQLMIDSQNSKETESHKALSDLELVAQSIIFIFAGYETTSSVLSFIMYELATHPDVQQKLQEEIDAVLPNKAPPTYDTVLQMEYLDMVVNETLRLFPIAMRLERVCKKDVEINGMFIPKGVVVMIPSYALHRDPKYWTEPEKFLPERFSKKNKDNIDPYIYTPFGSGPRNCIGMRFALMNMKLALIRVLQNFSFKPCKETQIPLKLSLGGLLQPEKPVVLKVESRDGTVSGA
Method in brief: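 Inhibition of CYP3A4 is measured as loss of light: the enzyme converts a proluciferin substrate to luciferin, detected luminescently. Reaction ran 1 h at room temperature with NADPH regeneration after a 10 min compound preincubation.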

[18] = biological target: Nuclear receptor subfamily 1 group I member 2 (Homo sapiens) (UniProt O75469); assay: Human pregnane X receptor (PXR) small molecule agonists, qHTS assay (AID 1346982); details: PXR-Luc HepG2, CYP3A4 luciferase reporter, 24 h; series mostly up to 92.4 µM; note: nearly all actives have a fitted effect of over 35% in size; note: potency is the fitted concentration of half-maximal effect
Method in brief: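 Luciferase signal from ONE-Glo (30 min, room temperature) measured activation of hPXR-driven CYP3A4 reporter expression in PXR-Luc HepG2 cells treated with compounds for 24 hr at 37 C.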

[19] = biological target: Acetylcholinesterase (Homo sapiens) (UniProt P22303); assay: Acetylcholinesterase (AChE) small molecule antagonists: colormetric cell-based qHTS assay (AID 1347395; calls by dose curve; note: nearly all actives have a fitted effect of over 30% in size; note: potency is the fitted concentration of half-maximal effect); details: SH-SY5Y cells AChE activity, colorimetric (Ellman); series mostly up to 115 µM
Method in brief: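 Endogenous AChE of human neuroblastoma SH-SY5Y cells was measured with an Ellman-type DTNB/acetylthiocholine mix. Compound pretreatment lasted 30 min at 37 C; substrate reaction ran 90 min at 37 C.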

SMILES: O.O.O.O.O.O.O=S(=O)([O-])[O-].[Ni+2]
- Potency [1]: inactive
- Potency [2]: inactive
- Potency [3]: inactive
- Potency [4]: inactive
- Potency [5]: inactive
- Potency [6]: inactive

SMILES: CC(=O)[O-].CC(=O)[O-].O.O.O.[Pb+2]
- Potency [1]: inactive
- Potency [2]: inactive
- Potency [3]: inactive
- Potency [4]: inactive
- Potency [5]: inactive
- Potency [6]: inactive

SMILES: Clc1ccc(C2(Cn3cncn3)OCCO2)c(Cl)c1
- Potency [1]: inactive
- Potency [2]: inactive
- Potency [3]: inactive
- Potency [4]: inactive
- max activation [7]: -0.146%
- Potency [8]: inactive
- Potency [9]: inactive
- Potency [10]: inactive
- Potency [11]: inactive
- Potency [12]: inactive
- Potency [13]: 63.3 µM (active)
- Potency [14]: 3.17 µM (active)
- Potency [15]: 17.8 µM (active)
- Potency [16]: 28.3 µM (active)
- Potency [6]: inactive
- Potency [17]: 0.502 µM (active)

SMILES: CCOP(=S)(OCC)SC(CCl)N1C(=O)c2ccccc2C1=O (stereo not given)
- Potency [1]: inactive
- Potency [2]: inactive
- Potency [4]: inactive
- Potency [5]: inactive
- Potency [18]: 4.33 µM (active)
- Potency [19]: 31.7 µM (active)
- Potency [10]: 63.3 µM (active)
- Potency [11]: 10 µM (active)
- Potency [12]: 1.42 µM (active)
- Potency [13]: 39.9 µM (active)
- Potency [14]: 0.399 µM (active)
- Potency [15]: 1.12 µM (active)
- Potency [16]: 63.3 µM (active)
- Potency [6]: inactive

SMILES: O=S(=O)(O)F
- Potency [1]: inactive
- Potency [2]: inactive
- Potency [3]: inactive
- Potency [4]: inactive
- Potency [18]: 53.8 µM (active)
- Potency [19]: inactive
- Potency [10]: inactive
- Potency [11]: inactive
- Potency [12]: inactive
- Potency [13]: inactive
- Potency [15]: inactive
- Potency [16]: inactive
- Potency [6]: inactive
- Potency [17]: inactive

SMILES: CCCCN(CCCC)C(=S)[S-].CCCCN(CCCC)C(=S)[S-].[Ni+2]
- Potency [1]: inactive
- Potency [2]: inactive
- Potency [3]: inactive
- Potency [4]: inactive
- Potency [18]: inactive
- Potency [19]: inactive
- Potency [11]: inactive
- Potency [12]: inactive
- Potency [13]: inactive
- Potency [14]: inactive
- Potency [15]: inactive
- Potency [16]: inactive
- Potency [6]: inactive
- Potency [17]: inactive

SMILES: [Cl-].[Cl-].[Sn+2]
- Potency [1]: inactive
- Potency [2]: inactive
- Potency [3]: inactive
- Potency [4]: inactive
- Potency [5]: inactive
- Potency [6]: inactive

SMILES: CC#C[C@]1(O)CC[C@H]2[C@@H]3C[C@H](C)C4=CC(=O)CC[C@]4(C)[C@H]3CC[C@@]21C
- Potency [1]: inactive
- Potency [2]: inactive
- Potency [4]: inactive
- Potency [5]: inactive
- Potency [18]: 23.7 µM (active)
- Potency [19]: inactive
- Potency [10]: inactive
- Potency [11]: inactive
- Potency [12]: inactive
- Potency [13]: inactive
- Potency [14]: 9.77 µM (active)
- Potency [15]: 17.4 µM (active)
- Potency [16]: inactive
- Potency [6]: inactive
